Screening results (PubChem)
ADAM17 inh = ADAM17 inhibition, QFRET primary screen | inhibition, % at 6.95 µM | recombinant ADAM17, EDANS/DABCYL FRET peptide cleavage | P78536 | 370,000 compounds, 0.83% hits | AID 720648;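 active = inhibition above the mean of compounds lying between control limits plus 3 SD, set per campaign, cut at about 8.5% in these data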;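 also: 0% = DMSO-only wells as the low control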
ADAM10 inh = inhibitors of human ADAM10; O14672; 370,000 compounds, 0.62% hits; inhibition, % at 7 µM; AID 720582; recombinant ADAM10, EDANS/DABCYL FRET peptide cleavage, 3 h;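 active = inhibition above a per-campaign cutoff equal to the mean of compounds falling between control-based bounds plus 3 SD, cut at about 20% in these data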;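 also: 0% = DMSO wells while the 100% control is not disclosed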
PLC-gamma1 inh = blocks human PLC-gamma1 enzyme activity; 370,000 compounds, 0.84% hits; P19174; purified PLC-gamma1, fluorogenic substrate, fluorescence; inhibition, % at 12.2 µM; in the data active = inhibition above about 9.5%
PLC-beta3 inh = blocks human PLC-beta3 enzyme activity | Q01970 | Purified PLC-beta3, fluorogenic substrate, fluorescence | inhibition, % at 12.2 µM | 370,000 compounds, 0.18% hits; in the data active = inhibition above about 11%;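 also: 0% = median of compound wells on plate and 100% = full blocker control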
KLK7 zymogen act = proKLK7 (human) activation, primary screen; P49862; purified proKLK7, EDANS-DABCYL substrate fluorescence; 100% is mature enzyme control, 0% vehicle; activation, % at 7 µM; 370,000 compounds, 0.9% hits; AID 652039;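 active = activation above the mean of all tested compounds plus 3 SD, computed per campaign excluding outliers beyond control limits, cut at about 13% in these data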
Target sequence (P49862 whole entry, looked up): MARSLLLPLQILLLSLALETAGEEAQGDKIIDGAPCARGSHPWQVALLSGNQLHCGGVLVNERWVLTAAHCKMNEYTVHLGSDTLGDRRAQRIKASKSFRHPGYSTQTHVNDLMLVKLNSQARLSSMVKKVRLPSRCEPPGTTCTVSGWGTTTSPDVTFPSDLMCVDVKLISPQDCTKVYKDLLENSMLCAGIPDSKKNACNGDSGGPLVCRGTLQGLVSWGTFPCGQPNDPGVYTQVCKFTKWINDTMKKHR
HGIII-sPLA2 inh = Inhibits HGIII-sPLA2 liposome hydrolysis, primary screen; inhibition, % at 12.2 µM; Q9NZ20; 370,000 compounds, 0.56% hits; QFRET BODIPY PC-A2 liposome hydrolysis, fluorescence;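 active = inhibition above mean plus 3 SD of compounds lying within the high and low control bounds, cut at about 19% in these data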;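 also: 0% = median of test compound wells and 100% = no enzyme DMSO wells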
KLK7 act conf = proKLK7 activation, confirmation; shares compounds with KLK7 zymogen act; 3,200 compounds, 68% hits; activation, % at 7 µM; purified proKLK7, EDANS-DABCYL substrate fluorescence; scaled: vehicle 0, mature enzyme 100; AID 686949;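 active = activation, as change over the incubation, above the mean of all tested compounds plus 3 SD, cut at about 13% in these data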
EDANS-DABCYL int = fluorescence interference counter-screen for KLK7 activators; shares compounds with KLK7 zymogen act; EDANS-DABCYL substrate fluorescence interference, no enzyme, 4 h; solvent 0%, active enzyme control 100%; activation, % at 7 µM; 3,200 compounds, 80% hits; AID 686952;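 active = activation above the all-compound mean plus 3 SD, ignoring values outside control-based bounds, cut at about 4.8% in these data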;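 also: value is the 4 h activation minus the activation read at time zero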
Starred values were filed as active, the others as inactive. Most compounds without a hit are left out; they make up all but 3.4% or so of the library.

What do the screens show for `C/C(N)=C(/C#N)C(=O)CSc1cc(C)c2cc(C)cc(C)c2n1`?
ADAM17 inh: -1.8; ADAM10 inh: 5.4; PLC-gamma1 inh: 3.1; PLC-beta3 inh: -4.0; KLK7 zymogen act: 0.1; HGIII-sPLA2 inh: 4.3

Results for Cc1ccc(NC(=O)CN(C)C(=O)C(c2ccccc2)c2ccccc2)cc1 ?
ADAM17 inh: -3.9; ADAM10 inh: -2.0; PLC-gamma1 inh: 2.3; PLC-beta3 inh: -8.8; KLK7 zymogen act: 0.3; HGIII-sPLA2 inh: -9.9

How did COC(=O)C1=NN(c2ccccc2OC)C2C(=O)N(c3ccccc3OC)C(=O)C12 (stereo not drawn) do in these assays?
ADAM17 inh: 6.3; ADAM10 inh: -3.3; PLC-gamma1 inh: -121.4; PLC-beta3 inh: -146.9; KLK7 zymogen act: 14.8*; HGIII-sPLA2 inh: -4.8; KLK7 act conf: 8.1; EDANS-DABCYL int: 10.6*

Results for CC(OC(=O)c1ccccc1NCCO)C(=O)NCC(=O)Nc1ccc(F)c(F)c1F (stereo not drawn) ?
ADAM17 inh: inactive; ADAM10 inh: inactive; PLC-gamma1 inh: -471.5; PLC-beta3 inh: inactive; KLK7 zymogen act: 25.3*; HGIII-sPLA2 inh: -5.7; KLK7 act conf: 82.7*; EDANS-DABCYL int: 73.7*

What do the screens show for `O=S(=O)(NCC1CCCO1)c1ccc(Cl)c2ccccc12` (stereo not drawn)?
ADAM17 inh: 0.4; ADAM10 inh: 5.6; PLC-gamma1 inh: -1.6; PLC-beta3 inh: 1.1; KLK7 zymogen act: 0.1; HGIII-sPLA2 inh: -17.6

What do the screens show for `Nc1ccc2nc3c(=O)n(C4CCCCC4)c(=O)[nH]c3nc2c1`?
ADAM17 inh: -4.1; ADAM10 inh: -9.2; PLC-gamma1 inh: inactive; PLC-beta3 inh: inactive; KLK7 zymogen act: 14.5*; HGIII-sPLA2 inh: -249.2; KLK7 act conf: 8.1; EDANS-DABCYL int: 7.6*

What do the screens show for `Cc1c(O)c(CN2CCCCC2)cc2c3c(c(=O)oc12)CCC3`?
ADAM17 inh: inactive; ADAM10 inh: inactive; PLC-gamma1 inh: inactive; PLC-beta3 inh: inactive; KLK7 zymogen act: 44.4*; HGIII-sPLA2 inh: -1.5; KLK7 act conf: 72.9*; EDANS-DABCYL int: 76.5*

How did COc1cc2c(cc1OC)CN(CC(=O)NC(=O)NCc1ccco1)CC2 do in these assays?
ADAM17 inh: -93.1; ADAM10 inh: -256.1; PLC-gamma1 inh: -386.1; PLC-beta3 inh: -401.7; KLK7 zymogen act: 47.7*; HGIII-sPLA2 inh: 1.5; KLK7 act conf: 14.4*; EDANS-DABCYL int: 13.7*

How did CCN(C(=O)COC(=O)c1cc(-c2ccc(C)o2)nc2ccccc12)C1CCS(=O)(=O)C1 (stereo not drawn) do in these assays?
ADAM17 inh: -63.7; ADAM10 inh: -186.1; PLC-gamma1 inh: inactive; PLC-beta3 inh: inactive; KLK7 zymogen act: 174.2*; HGIII-sPLA2 inh: -9.2; KLK7 act conf: 202.2*; EDANS-DABCYL int: 186.8*

What do the screens show for `COc1cc2cc(C(=O)NCCc3c[nH]c4ccccc34)c(N)nc2cc1OC`?
ADAM17 inh: -333.1; ADAM10 inh: inactive; PLC-gamma1 inh: -236.1; PLC-beta3 inh: -328.4; KLK7 zymogen act: 7.9; HGIII-sPLA2 inh: -25.4

How did Cc1ccc2c(c1)N(C(=O)CCC(=O)NCCCN1CC(C)CC(C)C1)CCO2 (stereo not drawn) do in these assays?
ADAM17 inh: -0.6; ADAM10 inh: 4.6; PLC-gamma1 inh: 4.7; PLC-beta3 inh: 2.9; KLK7 zymogen act: 0.4; HGIII-sPLA2 inh: -5.6

How did CCNS(=O)(=O)c1ccc2c3c(cccc13)C(=O)N2 do in these assays?
ADAM17 inh: -440.6; ADAM10 inh: inactive; PLC-gamma1 inh: inactive; PLC-beta3 inh: inactive; KLK7 zymogen act: 85.9*; HGIII-sPLA2 inh: 4.0; KLK7 act conf: 67.8*; EDANS-DABCYL int: 81.8*

What do the screens show for `COc1ccc(CNC2CCC23CCC(C)CC3)cc1` (stereo not drawn)?
ADAM17 inh: -6.4; ADAM10 inh: -9.2; PLC-gamma1 inh: -0.2; PLC-beta3 inh: -1.5; HGIII-sPLA2 inh: 5.6
